# Anthrax LF inh2: Bacillus anthracis LF protease inhibitors, primary screen, biochemical, multiplex microsphere, MLPCN library; 360,000 tested, 0.12% active; multiplex microsphere protease cleavage assay; AID 588501, 2011; inhibition, % at 10 µM; Lethal factor (Bacillus anthracis), P15917; note: plate controls were buffer without enzyme for full effect and enzyme alone for no effect
# Target sequence (P15917 whole entry, looked up): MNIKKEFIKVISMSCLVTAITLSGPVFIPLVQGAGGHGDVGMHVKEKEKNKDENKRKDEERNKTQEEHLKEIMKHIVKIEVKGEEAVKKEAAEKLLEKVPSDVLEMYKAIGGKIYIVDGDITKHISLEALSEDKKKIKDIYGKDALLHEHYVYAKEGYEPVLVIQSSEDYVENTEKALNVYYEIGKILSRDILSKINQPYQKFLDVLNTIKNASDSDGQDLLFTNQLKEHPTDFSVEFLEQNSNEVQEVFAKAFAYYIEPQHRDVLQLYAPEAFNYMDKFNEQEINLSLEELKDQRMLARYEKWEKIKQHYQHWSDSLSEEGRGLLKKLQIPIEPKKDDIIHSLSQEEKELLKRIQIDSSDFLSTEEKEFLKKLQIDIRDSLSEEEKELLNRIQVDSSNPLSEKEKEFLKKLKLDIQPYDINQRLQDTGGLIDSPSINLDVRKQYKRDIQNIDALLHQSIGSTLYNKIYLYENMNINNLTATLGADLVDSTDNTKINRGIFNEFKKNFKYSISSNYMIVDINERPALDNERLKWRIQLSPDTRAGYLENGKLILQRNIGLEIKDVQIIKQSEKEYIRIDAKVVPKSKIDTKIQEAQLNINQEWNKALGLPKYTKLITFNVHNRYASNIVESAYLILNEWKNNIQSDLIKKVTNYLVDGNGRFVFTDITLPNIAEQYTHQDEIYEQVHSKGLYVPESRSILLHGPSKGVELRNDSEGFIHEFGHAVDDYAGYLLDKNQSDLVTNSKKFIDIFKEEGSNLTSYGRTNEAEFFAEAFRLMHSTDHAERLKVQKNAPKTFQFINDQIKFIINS
# MazF activator: activators of E. coli MazEF toxin-antitoxin RNase, primary screen, biochemical, fluorescence, uHTS. activation, % at 20 µM. 350,000 tested, 0.32% active. AID 504720, 2011. FAM/BHQ RNA-DNA oligo cleavage fluorescence, 5 h; in the data active = activation above about 50%
# BoNT F protease: BoNT/F light chain protease inhibitors, primary screen, biochemical, flow cytometry, MLPCN library; Botulinum neurotoxin type F light chain protease (Clostridium botulinum); Multiplex microsphere protease cleavage assay; inhibition, % at 10 µM; 360,000 tested, 0.22% active; in the data active = inhibition above about 35%, passing the limit was not always enough; inconclusive = no clear call, values can overlap the other calls; note: plate controls were buffer without enzyme for full effect and enzyme alone for no effect
# Autofluor counter: compound fluorescence in toxin protease inhibitor counterscreen | 360,000 tested, 3.1% active | fluorescence intensity (test concentration not listed) | compound autofluorescence counterscreen, microsphere flow cytometry; stronger effect = higher value | AID 624483; in the data active = fluorescence intensity above about 16000; inconclusive = no clear call, values can overlap the other calls
# BoNT A protease: BoNT/A light chain protease inhibitors, primary screen, biochemical, flow cytometry, MLPCN library; Botulinum neurotoxin type A light chain protease (Clostridium botulinum A str. ATCC 3502); multiplex microsphere protease substrate cleavage; inhibition, % at 10 µM; 360,000 tested, 0.17% active; note: plate controls were buffer without enzyme for full effect and enzyme alone for no effect
# * hit, by the source's call; ? = inconclusive; / = not tested or not shown. Compounds with a hit are over-represented: about 3.7% of the library has one in this group of screens. Cut-off read from the data, not from the text of the source, unless noted: active = inhibition above about 30%; inconclusive = no clear call, values can overlap the other calls; inactive = below that.
SMILES,Anthrax LF inh2,MazF activator,BoNT F protease,Autofluor counter,BoNT A protease
N#C/C(=C/c1ccc(N2CCCCCC2)o1)c1ccc(Cl)cc1,-4,34,1,22830*,7
O/N=C/c1ccc2cccc(O)c2n1,-1,3,-4,3344,-1
COC(=O)C1CCN(C(=O)c2ccccc2NC(C)=O)CC1,-5,1,4,8333,0
COc1ccc(NC(=O)Cn2nc(C(=O)O)c3ccccc3c2=O)cc1Cl,-2,-15,-1,3698,1
O=C(CSc1nc2cc(Cl)ccc2o1)NCCc1ccccc1,0,-4,-4,19890*,-1
O=c1nc2sc3ccccc3n2c(=O)n1-c1cccc(Cl)c1,0,4,-9,2344,0
COC(=O)c1ccc(-n2nnnc2SC)cc1,22,-7,2,?,-2
COc1ccc(Cl)cc1N1C(=O)CC(Sc2ccccc2N)C1=O (stereo not given),14,-3,17,3902,-5
Cc1c(NC(=O)C(C)OC(=O)Cc2ccccc2)c(=O)n(-c2ccccc2)n1C (stereo not given),1,3,-4,24503*,-3
CCOc1cc(C#N)c(NC(=O)CSc2nnnn2-c2ccc(OC)cc2)cc1OCC,-3,10,-11,22206*,-9
COc1ccc(/C(N)=N/OC(=O)Cc2ccccc2OC)cc1,-4,-7,-5,21398*,-2
O=C(NC(=S)Nc1nc(-c2ccccc2)cs1)c1cccnc1,-6,-13,-11,4212,-2
CCCCNc1c2c(nc3c(-c4ccccc4)c(C)nn13)CCC2,-7,-15,2,20079*,2
CCCNC(=O)COc1coc(CN2CCN(c3ccc(F)cc3)CC2)cc1=O,-3,0,3,5290,3
CC(=O)c1cccc(NC(=O)c2ccco2)c1,1,-1,5,3203,0
Cc1cc(C)c(NC(=O)COC(=O)C2CCCCC2)c(C)c1,-8,-9,4,8765,1
CCCc1nc(S(=O)(=O)Cc2ccc(Cl)cc2Cl)n[nH]1,0,0,8,17841*,5
O=C(COC(=O)CNS(=O)(=O)c1cccc(Br)c1)Nc1ccccc1Sc1ccccc1,-2,-5,-3,2451,0
CCc1nc(NCc2ccccn2)c2oc3ccccc3c2n1,1,7,-6,3285,0
O=C(Nc1ccc(S(=O)(=O)Nc2ncccn2)cc1)c1ccccc1,0,3,6,3507,-1
O=C(NCc1cccs1)C1CCCN(c2nc3ccccc3o2)C1 (stereo not given),1,6,1,16144*,1
CCc1cc(/C(Cc2cscn2)=N\O)c(O)cc1O,0,2,-10,4356,0
CC(Sc1nnc(C2CC2)n1C1CC1)C(=O)c1ccc(Br)cc1 (stereo not given),?,-6,?,4859,?
O=C(c1cccs1)N(C(=O)c1cccs1)c1ccc(Br)cn1,0,-7,1,22230*,2
CCc1c(C)nc2ncnn2c1N1CCC(C(=O)N2CCN(c3ccc(F)cc3)CC2)CC1,-1,-1,-6,24650*,?
SMILES,Anthrax LF inh2,MazF activator,BoNT F protease,Autofluor counter,BoNT A protease
COc1ccc(-c2cc(C)no2)cc1S(=O)(=O)N1CCOc2ccc(C)cc21,1,76*,1,6395,0
COc1ccc(Br)cc1CNCCSc1nnnn1C,-1,12,-8,22723*,0
CS(=O)(=O)c1ccc(C(=O)OCC(=O)NC(=O)C2CCCCC2)cc1[N+](=O)[O-],-1,-26,-8,4173,0
CCOc1ccc(Cl)cc1-c1cc(C(=O)Nc2ccc(C(C)C)cc2)[nH]n1,3,/,5,3327,1
CCOC(=O)c1c(-c2ccc(C)o2)csc1NC(=S)NC(=O)N(C)C,-1,-6,8,18614*,6
COc1ccc(C(=O)NC(=S)N(Cc2ccccc2)Cc2ccccc2)cc1,-6,0,-2,16570*,0
CCN(CC)CC(=O)Nc1sc(C)cc1C(=O)c1ccc(C)cc1,-5,10,?,4200,-2
O=C(Nc1cc(C(F)(F)F)ccc1N1CCOCC1)c1cccc(F)c1,-1,1,0,2713,0
O=C(Cc1cccs1)Nc1cccc(-c2nc3cc4ccccc4cc3[nH]2)c1,-3,56*,-7,2043,1
O=C(Nc1cccc2ncccc12)c1ccc(Cl)cc1,-4,110*,-16,4059,-3
CCOC(=O)Cc1cc(=O)[nH]c(/N=C(\N)Nc2ccc(C)cc2C)n1,1,7,-1,23280*,0
O=C(NCCCc1ccccc1)N1CCOCC1,-2,-1,-2,4031,1
COc1cc(-c2nc(-c3ccccc3)c(-c3cccs3)[nH]2)cc(OC)c1OC,0,0,-4,11656,-1
CCC(=O)Oc1ccc(C2NC(=O)c3ccccc3O2)cc1OC (stereo not given),/,-4,/,/,/
Cc1ccc(C(C(=O)NC2CCCC2)N(C(=O)c2csnn2)C2CCCC2)o1 (stereo not given),2,-4,4,21439*,?
Clc1ccc(CNCCC2=CCCCC2)cc1,-2,2,-16,17461*,?
O=C(NCc1cccc(Cl)c1)c1ccc2c(c1)OCCO2,-6,0,3,3346,-1
CC(=O)c1ccc(N2CCN(C(=O)Cc3cccs3)CC2)cc1,0,8,-1,4026,1
C=CCc1cccc(CNc2c(C)n(C)n(-c3ccccc3)c2=O)c1O,-3,-1,-3,16249*,0
CCN1C(=O)/C(=C2/C=CC=CN2C)SC1=S,-2,-15,-9,23187*,-3
Cc1cc(C)n(-c2cc(-n3nc(C)cc3C)ncn2)n1,-3,12,0,9965,0
COc1ccc(/C=N/N2CCN(c3ccccc3OC)CC2)cc1OC,-5,-1,-1,16494*,?
COc1ccc(Cn2c(SCC#N)nc3ccc(N4CCOCC4)cc3c2=O)cc1,1,0,-5,4505,0
Cc1cc(C)c2c(c1)c(C)cc1nnc(SCC(=O)c3cccs3)n12,-2,74*,0,5592,0
